KDM5B inh – blocks human KDM5B histone demethylase activity; AID 1347165; KDM5B demethylase, FDH-coupled NADH fluorescence (FDH is formaldehyde dehydrogenase); Q9UGL1; Potency, µM (doses to about 57.7 µM), hits mostly inhibitors; actives 2.6% (n = 220,000); also: potency is read from the fitted curve at half-maximal effect; 0% is about no effect; nearly all actives have a fitted effect of over 70% in size
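KDM5BΔAP (200 nM final) in 50 mM HEPES pH 7.5, 0.01% Tween-20 was preincubated 10 min at RT with compound over a concentration range. Substrate mix (H3K4me3 12.5 µM, α-KG 25 µM, Fe²⁺, ascorbate, NAD⁺, FDH) was added, and NADH fluorescence change over 30 min gave dose-response curves.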
SNCA expr inh – reduces expression of the alpha-synuclein gene. HEK-293 SNCA-luciferase knock-in, luminescence, 24 h. Potency, µM (top dose mostly 57.2 µM), for the others: at the highest dose activity change, negative = inhibition, hits mostly inhibitors. actives 0.17% (n = 140,000). AID 1671194;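 also: potency is read from the fitted curve at half-maximal effect; plate controls were DMSO cells for no effect and cell-free wells for full effect; nearly all actives have a fitted effect of over 45% in size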
SNCA viab count – counter-screen for SNCA expression inhibitors: cell viability. HEK-293-SNCA-luc viability, GF-AFC fluorescence, 24 h. Potency, µM (top dose mostly 57.1 µM), without a hit: at the top dose activity change, negative = cytotoxicity, most hits filed as cytotoxic. actives 0.12% (n = 150,000);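 also: potency is read from the fitted curve at half-maximal effect; 0% = DMSO-treated cells and -100% = medium-only wells without cells; nearly all actives have a fitted effect of over 30% in size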
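HEK-293-SNCA-luc cells (1500/well) plated 24 h, then exposed 24 h to a dilution series; GF-AFC added 30 min at 37C, fluorescence 405/540 nm; normalised to medium-only and DMSO wells, Hill fit.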
IP6K1 inh – inhibitors of human IP6K1. activity change, % (series mostly up to about 58 µM). actives 0.81% (n = 140,000). Q92551. AID 1645851. IP6K1 kinase, ADP-Glo luminescence, 2 h; hits give low values; in the data active = activity change below about -25%; also: % is scaled to controls: 0 for no effect and ±100 for the full control effect
Target sequence (Q92551 whole entry, looked up): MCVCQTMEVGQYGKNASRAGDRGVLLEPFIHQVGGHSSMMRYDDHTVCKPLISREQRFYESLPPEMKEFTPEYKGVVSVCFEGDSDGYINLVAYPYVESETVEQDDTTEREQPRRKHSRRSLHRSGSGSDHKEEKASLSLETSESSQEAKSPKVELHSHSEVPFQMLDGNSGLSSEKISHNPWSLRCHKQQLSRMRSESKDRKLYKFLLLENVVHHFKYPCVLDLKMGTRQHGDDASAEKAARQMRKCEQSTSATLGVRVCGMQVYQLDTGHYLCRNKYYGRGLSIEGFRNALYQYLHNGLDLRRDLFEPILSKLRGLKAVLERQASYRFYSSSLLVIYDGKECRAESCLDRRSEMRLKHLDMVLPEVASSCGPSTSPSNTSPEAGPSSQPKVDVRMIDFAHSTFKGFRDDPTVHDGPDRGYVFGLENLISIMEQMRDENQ
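ADP-Glo luminescence measures ADP made by human IP6K1 during a 2 h RT reaction with ATP/IP6 (mix at 1.3 mM/130 uM); top library doses 57.5 and 19.1 uM final.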
* marks the source's active call; other numbers are inactive results; i = inactive; ? = inconclusive; . = no result given; [ ] = dose if it differs, or a comment. This is a sample that favours compounds with a hit; in the whole collection about 2.8% have one here. Unless noted, calls follow the shape of the dose curve; as a rule, active = well fitted curve in the direction sought with a large enough effect; inconclusive = small, poorly fitted or top-dose-only effect, or another doubt; inactive = no such curve, though single readings can be large; an effect the other way counts as inactive or inconclusive.

SMILES	KDM5B inh	SNCA expr inh	SNCA viab count	IP6K1 inh
CN(C)C[C@@H]1CN(c2ncccn2)C[C@H]1NC(=O)c1ccc(Cl)cc1	28.2µM*	?	4.7%	21.4
Cc1cnc2c(C(=O)NCc3cccnc3Oc3ccccc3)cnn2c1	?	124.7%	-9.6%	3.8
N#Cc1ccc(CN2CCN(C(=O)c3ccc(Cn4nnc5ccccc54)cc3)CC2)cc1	i	.	.	.
O=C(NC1CCN(c2nc3ncccc3o2)CC1)C1CC1	28.2µM*	7.9%[87.6 µM]	-12.0%[87.6 µM]	-3.2
Cc1ncoc1C(=O)N1CCOC(Cc2cccc(C(F)(F)F)c2)C1 (configuration not stated)	i	15.2%	2.0%	2.6
O=C(c1cc(-c2ccccc2)nc2ccccc12)N1CCCC(C(F)(F)F)C1 (configuration not stated)	i	.	.	.
O=S(=O)(NCC1Cn2cccc2CN1Cc1ccccc1)c1ccccc1 (configuration not stated)	.	33.6%	5.3%	-0.3
COc1cccc([S+](=O)([O-])N2CCC3(COc4ccccc4C(=O)N3)C2)c1 (configuration not stated)	31.6µM*	12.1%	1.8%	19.9
C[S+](=O)([O-])N1Cc2ccccc2CC2(CCCCN2CCc2ccccc2)C1 (configuration not stated)	i	-2.0%	10.1%	-6.9
O=C(CCSc1ccccc1)N1CCC(c2nnc3n2CCC3)CC1	i	.	.	.
Cc1ccc(C(=O)COC(=O)C2C3CCC(C3)C2C(=O)OCC(=O)c2ccc(C)c(C)c2)cc1C (configuration not stated)	i	.	.	.
CNC(=O)NC(=O)COC(=O)c1ccc2c(=O)n3c(nc2c1)CCCCCC3	i	.	.	.
CC1CCCCC1NC(=O)c1ccc2c(c1)CCC2 (configuration not stated)	i	.	.	.
COc1cccc(-c2nc(SCc3cc(=O)c4cc(C)cc(C)c4[nH]3)n[nH]2)c1	i	.	.	.
COc1cc2c(cc1OC)C(C[C@H]1CN(C(=O)Nc3cccc(C(C)=O)c3)CC[C@H]1CC(=O)O)=NCC2	28.2µM*	-17.8%	2.8%	4.5
O=C(CNc1cccc(F)c1)NCc1ccc(Cl)cc1	i	.	.	.
O=C(c1nc(-c2cc(Cl)cc(Cl)c2)c2ccccn12)N1CCN(c2ncccn2)CC1	i	13.5%	12.4%	6.7
Cn1cc(C2c3ccccc3C(=O)N2CC(=O)NCc2ccccc2)c2ccccc21 (configuration not stated)	i	.	.	.
CN(C)C[C@@H]1CN(c2ncccn2)C[C@H]1NC(=O)c1c(F)cccc1F	31.6µM*	-16.8%	-2.0%	4.7
O=C(c1cccnc1)N1CCC2(CC1)C(=NC1CCCC1)NC(=O)N2c1cc(F)cc(F)c1	i	-14.3%	-1.9%	15.6
CC1Cc2cc(-c3csc(NC4CCCC4)n3)ccc2N1S(C)(=O)=O (configuration not stated)	i	.	.	.
O=C1c2cc(N3CCOCC3)nc(-c3ccc(F)cc3)c2CN1CC1CC1	39.8µM*	18.5%[87.6 µM]	-8.1%[87.6 µM]	12.6
Cc1ccc(Cn2c(C3CCN(C(=O)c4ccccc4)CC3)n[nH]c2=O)cc1	i	?	3.2%	-10.6
Cc1ccc(C(=O)NCc2nnc3c(-c4nc(C(C)C)no4)cccn23)cc1C	28.2µM*	5.1%	5.2%	9.6
Cc1noc(-c2ccc3c(c2)OCO3)c1C(=O)NCCCc1ccccc1	25.1µM*	-6.6%	-5.4%	-1.5
SMILES	KDM5B inh	SNCA expr inh	SNCA viab count	IP6K1 inh
CCc1ccccc1NC(=O)C1c2ccccc2C(=O)N(CCOC)C12CCCC2 (configuration not stated)	i	0.7%	-2.6%	12.8
O=C(NCC1CCCO1)c1noc(-c2ccc[nH]c2=O)n1 (configuration not stated)	28.2µM*	-18.0%	5.4%	2.2
COc1ccc(-c2ocnc2C(=O)Nc2ccc(F)cc2F)cc1	i	.	.	.
Cc1ccccc1C(=O)NCc1nnc2c(-c3nc(C(C)C)no3)cccn12	?	1.4%	9.7%	1.5
CN1Cc2cccn2CC1CNC(=O)Cc1cccc(F)c1 (configuration not stated)	28.2µM*	16.5%	11.8%	-9.5
CN1CCCC2(C1)CN(C)c1ccc(C(=O)NCCc3ccccc3)cc12 (configuration not stated)	31.6µM*	11.5%[87.6 µM]	-0.7%[87.6 µM]	9.0
CC(C)(C)c1nnc([C@H]2CCN(Cc3cnc4ccccc4c3)C2)o1	35.5µM*	10.7%[87.6 µM]	-14.0%[87.6 µM]	-0.5
COc1ccc(C(=O)Nc2ccc(NC(=O)C34CC5CC(CC(C5)C3)C4)cc2)cc1	i	.	.	.
Cc1cc(C)nc(-n2nc(C)c3c2N(Cc2ccccc2)C(=O)CC3c2ccccc2)n1 (configuration not stated)	i	.	.	.
COc1ccc(NC(=O)N2CCc3c(C(=O)NCCCN4CCCC4=O)cccc32)cc1	i	10µM*	15.6%	5.3
COc1ccc(C(=O)N2CCC3(Cc4ccccc4NC3=O)C2)cc1 (configuration not stated)	i	-17.5%[87.6 µM]	?	9.0
CCOc1cccc(-c2noc(-c3nnn4c3COC(c3ccc(Cl)cc3)C4)n2)c1 (configuration not stated)	22.4µM*	?	4.3%	-0.3
O=C(Cc1ccccc1F)N1CCCN(c2cc(-c3ccc(Cl)cc3)[nH]n2)CC1	10µM*	-10.8%	?	-10.3
CC1(COc2ccccc2)COc2ccc(C(=O)NCCOc3ccccc3)cc2N1 (configuration not stated)	39.8µM*	?	-25.5%[87.6 µM]	1.9
CC(C)NC(=O)c1noc(-c2ccc[nH]c2=O)n1	i	-24.3%	8.9%	9.9
Cc1ccnc(NC(=O)C2c3ccccc3C(=O)N(CC(C)C)C23CCCC3)c1 (configuration not stated)	22.4µM*	4.9%	-18.7%	13.4
COc1cc2c(cc1OC)C(C[C@H]1CN(C(=O)Nc3ccc(F)cc3)CC[C@H]1CC(=O)O)=NCC2	28.2µM*	-7.8%	5.5%	-6.8
CCc1ccc(CNC(=O)c2cc3n(n2)CC(c2ccc4c(c2)OCO4)OC3)cc1 (configuration not stated)	25.1µM*	-3.6%	9.3%	-2.0
Cc1noc(C)c1-c1cc2c(cc(C)n2CCN(C)C)c(-c2ccnn2C)n1	35.5µM*	?	-16.7%[87.6 µM]	-16.0
Cn1ncc2c(C(=O)NC3CC3)cc(-c3cccnc3)nc21	89.1µM*	10.2%[87.6 µM]	-0.7%[87.6 µM]	6.4
O=C(N[C@@H]1CN(c2ncccn2)C[C@H]1CO)c1c(F)cccc1F	?	14.7%	-0.2%	1.6
O=C(NCc1ccccn1)C1CCN(c2nccc(-c3cccnc3)n2)CC1	?	50.5%	-0.9%	7.9
COc1ccccc1N1CCCc2ncc(C(=O)Nc3cccc(C(F)(F)F)c3)cc21	31.6µM*	10.8%[87.6 µM]	2.7%[87.6 µM]	-0.1
CCCOc1nccnc1NC1CCN(C(=O)C2CCCO2)CC1 (configuration not stated)	25.1µM*	14.4%	9.6%	4.4
